# Assay outcomes as filed in PubChem.
# AHR act: AHR activators, primary screen, cell-based, luminescence, luciferase reporter, human; Aryl hydrocarbon receptor (Homo sapiens), P35869; AHR-responsive luciferase reporter cells; activation, % at 5 µM; 320,000 tested, 2.5% active; AID 2796, 2010; in the data active means activation above about 47%;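 further: 0% = vehicle wells and 100% = reference agonist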
# Target sequence (P35869 whole entry, looked up): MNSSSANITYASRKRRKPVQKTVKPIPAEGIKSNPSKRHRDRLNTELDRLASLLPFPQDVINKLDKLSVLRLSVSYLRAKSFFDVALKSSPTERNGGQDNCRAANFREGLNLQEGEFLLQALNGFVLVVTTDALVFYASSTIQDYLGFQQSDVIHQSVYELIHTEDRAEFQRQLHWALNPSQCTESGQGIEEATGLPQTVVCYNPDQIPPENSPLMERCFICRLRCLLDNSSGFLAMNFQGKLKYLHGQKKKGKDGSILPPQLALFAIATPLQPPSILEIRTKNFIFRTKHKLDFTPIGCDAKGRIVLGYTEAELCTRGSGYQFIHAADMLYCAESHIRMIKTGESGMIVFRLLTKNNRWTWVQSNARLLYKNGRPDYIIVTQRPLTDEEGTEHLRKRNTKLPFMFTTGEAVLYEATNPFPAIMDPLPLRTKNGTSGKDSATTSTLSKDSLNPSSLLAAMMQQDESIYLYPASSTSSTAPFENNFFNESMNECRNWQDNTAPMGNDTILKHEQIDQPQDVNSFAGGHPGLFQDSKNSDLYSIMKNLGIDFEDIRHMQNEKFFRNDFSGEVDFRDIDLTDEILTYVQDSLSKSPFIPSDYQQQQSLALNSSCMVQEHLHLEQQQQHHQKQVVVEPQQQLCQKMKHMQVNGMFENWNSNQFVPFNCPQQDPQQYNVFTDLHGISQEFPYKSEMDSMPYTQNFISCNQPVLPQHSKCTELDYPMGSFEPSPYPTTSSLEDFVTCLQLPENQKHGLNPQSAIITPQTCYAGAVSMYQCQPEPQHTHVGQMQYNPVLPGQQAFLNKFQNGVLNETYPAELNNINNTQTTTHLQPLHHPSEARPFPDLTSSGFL
# MITF TRPM1 HTS: activators of MITF-driven TRPM1 promoter reporter, primary screen, cell-based, SK-MEL-5, luciferase, single point; AID 588334, 2011; SK-MEL-5 TRPM1-promoter luciferase, 24 h; % of positive control, neutral wells = 0; 300,000 tested, 0.75% active; activation, % at 12.5 µM;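 active means mean activation of at least 80% with every replicate also reaching 80%; inconclusive means mean reaches 80% but some replicate falls short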;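 further: 0% = neutral control wells and 100% = parthenolide positive control wells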
# Wnt act: Wnt/beta-catenin pathway activators, primary screen, cell-based, plate reader, single point | Wnt/beta-catenin reporter cell assay, activator | activation, % at 9.35 µM | 300,000 tested, 1.2% active; in the data active means activation above about 30%, passing the limit was not always enough; inconclusive means no clear call, values can overlap the other calls;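 further: 0% = neutral control wells and 100% = positive control wells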
# FXN GAA850 act: FXN promoter activators, primary screen, cell-based, luciferase luminescence, HEK293 lucGAA850. HEK293 lucGAA850 FXN promoter luciferase reporter, 24 h; percent of 10 µM SAHA response. activation, % at 6 µM. 360,000 tested, 0.56% active. AID 540364, 2011;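 active means activation above the average of all compounds screened plus 3 SD, cutoff fixed separately per campaign, cut at about 7.5% in these data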;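 further: 0% = DMSO wells and 100% = 10 µM SAHA wells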
# esBAF inh: Bmi1 luciferase reporter increase in mESCs, primary screen, esBAF inhibitor project, mouse ES cells, Bmi1 luciferase knock-in, single point; 350,000 tested, 2% active; reporter increase, % at 12.5 µM; 24 h; 100% = twice the neutral-well signal; in the data active means activation above about 40%; inconclusive means no clear call, values can overlap the other calls;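 further: 0% = median of the plate's neutral control wells and 100% = double that signal; a rise in the Bmi1 reporter signal indicates esBAF inhibition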
# Numbers without * were called inactive; ? = inconclusive; nt = no result given. Compounds with a hit are over-represented: about 4.2% of the library has one in this group of screens.
SMILES,AHR act,MITF TRPM1 HTS,Wnt act,FXN GAA850 act,esBAF inh
N#Cc1ccc(C(=O)NN2C(=O)NC3(CCCCC3)C2=O)cc1,nt,3.4,-1.5,1.4,3.4
N/C(=N\c1nc2ccccc2o1)NC(=O)c1ccccc1NC(=O)c1ccccc1,65.6*,10.4,7.8,0.7,14.7
COCC(=O)N1C[C@H]2[C@@H](c3ccccc31)[C@@H](CO)N2C(=O)C1CC1,nt,nt,nt,nt,2.7
Cc1nn(Cc2ccccc2)c(Cl)c1C(=O)NCCc1ccccc1,11.6,60.1,47.3*,5.3,nt
O=C(NCc1nnc(SCC(=O)N2CCCc3ccccc32)o1)c1ccco1,-0.7,-8.0,46.2*,-1.1,2.5
O=C(NCC[C@@H]1CC[C@@H](NC(=O)c2ccc3c(c2)OCO3)[C@H](CO)O1)Nc1ccc(Cl)cc1,nt,nt,nt,nt,62.9*
COCC(=O)Nc1ccc2c(c1)[C@@H]1C[C@@H](CC(=O)N[C@H](C)c3ccccc3)O[C@H](CO)[C@@H]1O2,nt,nt,nt,nt,-3.6
COc1ccc(NS(=O)(=O)NC(=O)c2c(C)n(C)c3ccccc23)cc1,8.0,-4.3,8.8,-2.5,-3.1
COc1ccc(N(CC(=O)Nc2ccc(C(C)C)cc2)S(=O)(=O)c2c(C)noc2C)cc1,5.8,-2.8,-4.6,0.4,-7.2
Cc1cc(NC(=O)CSc2nc3c(c(=O)n2Cc2ccccc2)SC(C)C3)no1 (stereo not drawn),-1.1,21.0,2.7,1.7,46.3*
Cc1ccc(C(=O)Nc2cccc(Oc3ccccc3)c2)o1,-3.8,89.7*,nt,2.3,68.5*
C[C@@H]1CN([C@H](C)CO)C(=O)c2cc(NS(C)(=O)=O)ccc2O[C@@H](C)CCCCO[C@H]1CN(C)C(=O)Nc1ccc2c(c1)OCO2,nt,nt,nt,nt,3.9
Cc1ccsc1/C=N/N=C1\C(=O)Nc2ccccc21,69.8*,37.1,?,3.4,nt
COc1ccccc1C(=O)Nc1ccc2[nH]ncc2c1,nt,nt,5.4,1.8,14.8
O=C(CSc1nnnn1-c1ccccc1)Nc1ccc(Cl)cc1,5.0,nt,0.6,-0.4,-11.3
CC(=O)c1ccc(NC(=O)/C(Cl)=C/c2ccccc2)cc1,-4.6,138.2*,16.6,1.4,nt
COc1ccccc1-c1nc(COc2ccc(Cl)cc2Cl)no1,-0.3,148.8*,54.3*,5.3,nt
CCCNc1nc2ccccc2c(=O)[nH]1,2.6,-9.7,-0.6,2.4,3.3
COc1ccc(S(=O)(=O)N[C@H]2CC[C@H](CC(=O)N3CCN(c4ccccc4)CC3)O[C@H]2CO)cc1,nt,nt,nt,nt,2.4
Cc1ccc2c(c1)c1nc3ccccc3nc1n2CCN1CCOCC1,19.4,nt,nt,7.0,60.1*
CCCc1cc(C(=O)Nc2cccnc2)no1,19.0,nt,41.4*,1.7,15.2
CN1c2ccc(Br)cc2[C@@H]2[C@@H](CCN2C(=O)C2CCCCC2)[C@@H]1CO,nt,nt,nt,nt,4.2
Cc1cccc2sc(NNC(=O)c3cc(=O)c4ccccc4o3)nc12,67.0*,-6.5,3.2,5.0,5.7
OCCCNc1nc(-c2ccc(Cl)cc2)nnc1-c1ccccc1,64.4*,9.5,nt,6.6,24.4
CCN(CC)C(=O)C1=C(C)N(CCC2=CCCCC2)C(=O)C(CC(=O)NC2CCCC2)C1 (stereo not drawn),nt,nt,-4.6,-0.8,1.7
SMILES,AHR act,MITF TRPM1 HTS,Wnt act,FXN GAA850 act,esBAF inh
C[C@@H]1CCCCO[C@@H](CN(C)S(=O)(=O)c2cn(C)cn2)[C@@H](C)CN([C@@H](C)CO)C(=O)c2cc(NS(=O)(=O)c3ccc(Cl)cc3)ccc2O1,nt,nt,nt,nt,1.8
Cn1c(O)c(N=Nc2nc(-c3ccccc3)cs2)c2ccccc21,54.1*,5.3,nt,3.4,nt
O=C(Nc1ccc2c(c1)OCO2)N1CCCc2ccccc21,55.5*,31.5,36.2*,0.9,?
C(=N\Nc1nc(-c2cccnc2)nc2ccccc12)/c1ccccc1,58.0*,nt,8.4,1.6,nt
COc1ccc(NC(=O)N(C)C[C@@H]2Oc3ccc(NC(=O)Cc4ccccc4)cc3C(=O)N([C@H](C)CO)C[C@@H]2C)cc1,nt,nt,nt,nt,0.3
CC(C)C#Cc1ccc2c(c1)O[C@H](CN(C)Cc1cncnc1)[C@@H](C)CN([C@H](C)CO)S2(=O)=O,nt,nt,nt,nt,10.7
Cc1ccc(-c2cc(NC(=O)c3ccccc3)on2)cc1,3.8,75.0,34.3*,6.2,59.6*
CC(C)Oc1ccc2c(=O)c(-c3ccccc3)coc2c1,-7.0,78.1,55.7*,2.4,35.0
CCOC(=O)c1c(C)[nH]c(C)c1C(=O)CSc1nc2ccccc2[nH]1,58.5*,-8.6,-4.3,-0.6,nt
Cc1ccc(NC(=O)CN(C)C(=O)c2cc3c(s2)CCCCC3)cc1,1.8,8.2,-0.2,2.8,-5.6
C[C@@H]1CN([C@@H](C)CO)C(=O)c2cccc(NC(=O)c3ccc(-c4nccs4)cc3)c2O[C@H]1CN(C)C,nt,nt,nt,nt,2.0
COc1cc(-c2cnc3c(NC(C)=O)cc(-c4ccc(N5CCN(C)CC5)cc4)cn23)cc(OC)c1OC,nt,nt,-11.0,-8.3,-16.7
COc1ccccc1C(=O)O/N=C(\N)c1ccc(Cl)cc1,69.0*,38.0,-4.4,4.0,52.1*
CC(C)OC(=O)c1cccnc1SCC(=O)N(C)c1ccccc1,0.1,0.9,nt,-0.8,1.6
Fc1cccc(CSc2ncnc3c2ncn3C2CCCCO2)c1 (stereo not drawn),nt,97.6*,-0.7,4.8,82.6*
Cn1c(SCC(=O)c2ccccc2)nnc1-c1ccncc1,0.1,6.4,3.9,-1.8,-3.2
COc1ccc(N(CC(=O)Nc2ccc3c(c2)OCO3)S(=O)(=O)c2ccccc2)c(OC)c1,63.1*,-14.7,-3.1,0.8,6.0
CNc1nc(Nc2ccc([N+](=O)[O-])cc2)nc(OCC(F)(F)F)n1,62.2*,nt,-1.1,0.5,-6.6
O=C(C[C@H]1CC[C@@H]2[C@H](COC[C@@H](O)CN2Cc2cccc(-c3ccncc3)c2)O1)N1CCN(c2ccccc2)CC1,nt,nt,nt,nt,21.4
CN(C)CCN(C(=O)/C=C/c1cccs1)c1nc2c(F)cc(F)cc2s1,66.1*,-31.9,-23.9,-0.8,nt
C[C@@H]1CN([C@@H](C)CO)C(=O)c2cc(NC(=O)NC3CCCCC3)ccc2O[C@@H](C)CCCCO[C@H]1CN(C)C,nt,nt,nt,nt,2.1
C[C@@H]1CN([C@H](C)CO)C(=O)c2cc(-c3ccccc3F)cnc2O[C@@H]1CN(C)Cc1cccc(C(=O)O)c1,nt,nt,nt,nt,-1.0
C[C@H]1CN([C@@H](C)CO)C(=O)c2cc(NC(=O)C3CC3)ccc2O[C@H]1CN(C)S(=O)(=O)c1cn(C)cn1,nt,nt,nt,nt,0.4
Cc1noc(/C=C/c2ccccn2)c1[N+](=O)[O-],1.0,nt,-0.4,-4.9,48.3*
CC(C)(C)c1ccc(C(=O)NC(=S)Nc2sc3c(c2C#N)CCC3)cc1,10.5,8.7,-0.8,0.6,nt
COc1cccc(C(=O)Nc2cccc(SC)c2)c1,44.5,80.5*,5.0,3.2,60.4*
COc1ccc(NC(=O)Nc2ccc3c(c2)C(=O)N([C@H](C)CO)C[C@H](C)[C@H](CN(C)S(=O)(=O)c2ccc(C)cc2)OCCCC[C@@H](C)O3)cc1,nt,nt,nt,nt,11.6
C[C@@H]1CN([C@@H](C)CO)C(=O)c2cc(NS(=O)(=O)c3cn(C)cn3)ccc2O[C@@H](C)CCCCO[C@@H]1CN(C)C(=O)C1CCCCC1,nt,nt,nt,nt,-1.6
